# Assay outcomes as filed in PubChem.
# A549 tox = Nrf2 qHTS screen for inhibitors: counterscreen for cytotoxicity; A549 ARE-Fluc cells, CellTiter-Fluor viability, 18-24 h; Potency, µM (titrated, usually from 46 µM), most hits filed as inhibitors; hit rate 0.16% among 390,000; AID 504648, 2011
#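 A549 ARE-Fluc cells in 5% FBS OPTI-MEM, 5000 cells/well, rested 2 h then exposed to compounds in concentration-response for 18-24 h at 37 °C. Viability by CellTiter-Fluor fluorescence (Ex 405/Em 525) after 30 min; luciferase luminescence (BugLite, 15 min, RT) read afterwards.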
# Nrf2 activator = qHTS of Nrf2 Activators. AREc32 ARE-luciferase reporter (MCF7-derived line), luminescence, 24 h. AID 624171, 2012. Potency, µM (series often up to 46.1 µM), usual class: activators. hit rate 0.31% among 410,000; note: nearly all actives have a fitted effect of over 65% in size
#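 AREc32 cells carrying an ARE-driven firefly luciferase reporter were seeded at 1000 cells/well in OPTI-MEM with 5% FBS, then exposed to compound for 24 hr at 37 deg C. Luminescence was read with Steady-Glo after 30 min at RT.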
# HepG2 tox = qHTS for Inhibitors of TGF-b: Cytotox Counterscreen; AID 588856, 2011; HepG2 CAGA-GFP viability, ATP luminescence, 18 h; Potency, µM (titrated, usually from 46.1 µM), hits mostly cytotoxic; hit rate 0.76% among 410,000
#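 HepG2 CAGA-GFP cells (1000/well, DMEM with 1% FBS) received compound, then TGF-beta at 500 pg/mL final, and were incubated 18 hours at 37 degrees C. Viability was read by CellTiter-Glo luminescence. Media-only wells were set as complete cell-killing and DMSO as no toxicity.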
# TGFb inhibitor = qHTS for Inhibitors of TGF-b; HepG2 CAGA-GFP TGF-b/SMAD3 reporter, GFP fluorescence, 18 h; TGF-beta stimulated, 500 pg/mL final; Potency, µM (top dose mostly 46.1 µM), most hits filed as inhibitors; hit rate 1.2% among 410,000; AID 588855, 2011; note: nearly all actives have a fitted effect of over 65% in size
#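 HEPG2 CAGA-GFP reporter cells (1000/well, DMEM with 1% FBS) received compounds, then recombinant TGF-beta at 500 pg/mL final for 18 hours at 37 degrees C. Per-cell GFP summed per well was normalised to unstimulated and stimulated DMSO controls before curve fitting.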
# Nrf2 block = Nrf2 qHTS screen for inhibitors. A549 ARE-Fluc reporter, luciferase luminescence, 18-24 h. hit rate 2.1% among 360,000. AID 504444, 2011. Potency, µM (highest dose often 46 µM), most hits filed as inhibitors; note: nearly all actives have a fitted effect of over 60% in size
#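 A549 ARE_Fluc cells (5000/well, 5% FBS OPTI-MEM) pre-incubated 2 h, then treated with compounds 18-24 h at 37C/5% CO2 in concentration-response. CellTiter-Fluor viability read first; BugLite luciferase luminescence after 15 min at room temperature gives Nrf2 activity.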
# Numbers stand for hits; – = inactive; ? = inconclusive; · = no result shown; [ ] = dose if it differs, or a comment. Most compounds without a hit are left out; they make up all but 3.6% or so of the library. Calls come from the whole dose curve; as a rule, active = well fitted curve in the direction sought with a large enough effect; inconclusive = small, poorly fitted or top-dose-only effect, or another doubt; inactive = no such curve, though single readings can be large; an effect the other way counts as inactive or inconclusive.
SMILES,A549 tox,Nrf2 activator,HepG2 tox,TGFb inhibitor,Nrf2 block
O=C(NCc1ccccc1Cl)C1CCN(C(=O)c2ccc(F)cc2)CC1,·,–,–,–,·
Cn1c(SCC(=O)NCc2ccco2)nnc1-c1ccc(NC(=O)c2ccccc2)cc1,·,·,–,–,·
COc1cccc(-c2nc(CS(=O)(=O)CC(=O)N3CCN(c4ccccc4)CC3)c(C)o2)c1,–,–,–,11.2µM,?
COc1ccc(OC)c(S(=O)(=O)N2CCN(C(=O)c3cc(C4CC4)nn3-c3ccccc3)CC2)c1,–,–,–,–,25.9µM
CCCCCc1cc(=O)oc2c(C(CCN3CCCC3)c3ccc4c(c3)OCO4)c(OC)cc(OC)c12 (configuration not stated),–,·,–,?,–
CN1CCN(c2ccc(-c3ccc4ccccc4n3)cc2)CC1,–,–,–,–,10.3µM
O=[N+]([O-])c1ccc(C[n+]2ccc(Cc3ccccc3)cc2)cc1,–,–,–,–,?
CCOc1ccccc1C(=O)N(CN1CCCC1=O)c1ccc(C)c(Cl)c1,–,–,–,–,?
Cc1[nH]c2ccccc2c1/C=N/NC(=O)Cc1cccs1,–,–,–,–,–
CC[N+](CC)(CC)CCOc1ccc(/C=C/c2ccccc2)cc1,–,–,–,–,15µM
CCOc1ccc(/C=N/NC(=O)C(=O)N2CCCCCC2)c2ccccc12,–,–,–,7.9µM,–
Cc1cccc(-n2nnnc2S(C)(=O)=O)c1,?,–,6.3µM,?,·
CC1(C)CC(=O)C(C2NCCc3ccccc32)=C(O)C1 (configuration not stated),–,–,–,–,–
COc1ccc(C(=O)c2no[n+]([O-])c2C(=O)c2ccc(OC)cc2)cc1,–,–,–,?,?
COc1cc(NC(=O)c2cc(Cl)ccc2Cl)ccc1-c1cc2ccccc2oc1=O,–,–,–,–,–
CN(Cc1ccccc1)c1ncnc2sccc12,–,–,–,–,16.4µM
Cc1cccc(OCC(=O)Nc2ccncc2)c1C,–,–,–,–,7.3µM
CCCCNc1ccc(C(CC(N)=O)NC(=O)Cc2cccc3ccccc23)cc1[N+](=O)[O-] (configuration not stated),–,–,–,–,–
Cc1ccc(-c2nc3c4ccccc4ccn3c2Cc2ccccc2)cc1,·,–,–,–,·
COC(=O)c1c(-c2ccc(C)cc2)csc1NC(=S)NC(=O)c1ccc(F)cc1,–,–,–,–,–
O=C(NC(c1ccc(Cl)cc1)c1c(O)ccc2ccccc12)c1ccccc1 (configuration not stated),?,–,18µM,11µM,12µM
Cc1ccc(Cc2c(-c3ccco3)nc3ccc(Br)cn23)cc1,·,?,–,?,·
Nc1cc(OC(=O)c2cccs2)nn1S(=O)(=O)c1ccc(F)cc1,–,–,–,–,–
CCCNC(=O)C1CCN(c2ccc(S(=O)(=O)N3CCOCC3)cc2Cl)CC1,–,–,–,?,–
COc1cc(CNC(=O)Nc2nc(C(N)CCc3ccccc3)cs2)cc(OC)c1OC (configuration not stated),·,–[9.22 µM],–,?,·
SMILES,A549 tox,Nrf2 activator,HepG2 tox,TGFb inhibitor,Nrf2 block
CCOC(=O)N1CCC(NC(=O)CC2C(=O)NCCN2Cc2cccc(F)c2F)CC1 (configuration not stated),–,–,–,–,–
Cc1ccc(S[C@@H](CCN2CC[C@H](O)CCC2=O)c2ccccc2)cc1,–,–,–,?,–
O=C(OCn1ncc(Cl)c(Cl)c1=O)c1cccc(C(F)(F)F)c1,·,–,7.1µM,?,–
COc1ccccc1-c1c(C)nn2c(N3CCCCCC3)cc(C)nc12,?,–,–,11µM,26µM
CCn1cc(C(=O)NCc2ccccc2)c(=O)c2cc(F)c(N3CCN(C(=O)c4ccco4)CC3)cc21,?,–,–,20µM,·
COc1ccc(Cc2c(-c3ccco3)nc3ccc(Br)cn23)c(C)c1,·,8.9µM,16µM,16µM,·
CNc1nc(-c2ccccn2)nnc1-c1ccccc1,?,–,–,–,11.2µM
N#Cc1c(NC(=O)CSc2ncnc3sccc23)oc(-c2ccco2)c1-c1ccco1,–,10µM,–,–,–
COCCn1nnnc1C(c1cc2c(C)cc(C)cc2[nH]c1=O)N1CCCCCC1 (configuration not stated),–,–,–,–,–
CN1CCN(c2ccc(Cl)cc2NC(=O)c2cc(=O)[nH]c3ccccc23)CC1,–,–,–,–,–
CCOC(=O)C1CCN(Cc2ccc(O)c3ncccc23)CC1,–,–,7.94µM,?,?
CN(C)c1ccc(Sc2ccc3nc(N)nc(N)c3c2)cc1,·,–,0.32µM,?,·
CCCN(CCC)C(=O)CSc1c2c(nc3ccc(Cl)cc13)CCCC2,–,–,–,–,–[9.27 µM]
Cc1cc(=O)oc2c(C)c(OCC(=O)N(C)C)ccc12,–,–,–,–,–
Cc1ccc(/C=C2/SC(=S)N(C3CCCCC3)C2=O)o1,–,–,–,–,–
O=C(NCCc1ccc(Cl)cc1)c1cccn1-c1nnc(N2CCCCC2)s1,–,–,–,?,?
CCOC(=O)c1ccc(NC(=O)c2nc[nH]c2C(=O)N[C@H](C)c2ccccc2)cc1,?,–,–,?,16µM
N=c1n(CCN2CCOCC2)c2ccccc2n1CC(=O)c1cccc([N+](=O)[O-])c1,–,3.16µM,–,–,–
O=C(Nc1cccc(-c2cn3cccnc3n2)c1)c1cc(Br)ccc1Cl,–,–,–,–,·
NC(=S)N/N=C/c1ccccc1OC(=O)/C=C/c1ccccc1,–,–,3.98µM,7.08µM,–
CCOc1cc(/C=C/c2ccc3cccc([N+](=O)[O-])c3n2)ccc1OCC(=O)N(C)C,–,–,–,–,?
C=CCNc1nc2c(c(=O)n(C)c(=O)n2C)n1Cc1ccc(F)cc1,–,–,–,–,8.2µM
CC(Oc1ccc(Br)cc1)C(=O)NCc1ccccn1 (configuration not stated),–,–,–,–,–
